Binding signal data for eight sequences are collected here from PMC7862700, “An all-to-all approach to the identification of sequence-specific readers for epigenetic DNA modifications on cytosine”.

What all share (assay): DAPPL (digital affinity profiling via proximity ligation, sequencing); 10 mM Tris-HCl pH 7.5, 50 mM NaCl, 1 mM DTT, 4% glycerol, room temperature, 30 min; GST-TFs on glutathione beads, 16-mer random dsDNA library, 0.1% formaldehyde crosslink after washing; high values mean tight binding
What all share (settings): protein: recombinant; tags: N-terminal GST; dsDNA, one strand shown

For one test, the target named is T1, FLI1 (Homo sapiens, UniProt Q01543 1-452).
T1 sequence: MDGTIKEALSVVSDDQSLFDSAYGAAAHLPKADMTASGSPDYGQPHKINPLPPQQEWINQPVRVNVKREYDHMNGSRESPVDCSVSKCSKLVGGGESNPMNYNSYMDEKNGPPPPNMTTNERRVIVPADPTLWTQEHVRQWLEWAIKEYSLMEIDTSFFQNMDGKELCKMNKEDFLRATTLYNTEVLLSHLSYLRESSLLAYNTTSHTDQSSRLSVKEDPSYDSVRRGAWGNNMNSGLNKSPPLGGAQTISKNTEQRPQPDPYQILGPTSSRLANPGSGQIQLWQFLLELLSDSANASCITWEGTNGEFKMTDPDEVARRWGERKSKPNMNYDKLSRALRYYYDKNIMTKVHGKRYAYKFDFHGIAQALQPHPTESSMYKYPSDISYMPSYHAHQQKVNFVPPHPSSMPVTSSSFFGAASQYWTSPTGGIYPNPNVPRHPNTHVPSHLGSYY
The gist of the method:
(§1)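 In yeast, human transcription factors were expressed with a GST fusion, then pulled down on glutathione beads and given DNA barcodes. Pooled with a tag-only sample, they were exposed to 200 nmole of a 16-mer random double-stranded DNA library (Tris/NaCl/DTT/glycerol buffer, room temperature, 30 min), washed, crosslinked with 0.1% formaldehyde, proximity-ligated using BsaI/T4 ligase for 1 h at 37 °C, PCR-amplified and read on an Illumina NextSeq500. Each hexamer's frequency of reads for a factor, divided by the matching frequency for the tag-only sample, gives the binding signal.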

The target in another test is T2, ELK1 (Homo sapiens, UniProt P19419 1-428).
T2 sequence: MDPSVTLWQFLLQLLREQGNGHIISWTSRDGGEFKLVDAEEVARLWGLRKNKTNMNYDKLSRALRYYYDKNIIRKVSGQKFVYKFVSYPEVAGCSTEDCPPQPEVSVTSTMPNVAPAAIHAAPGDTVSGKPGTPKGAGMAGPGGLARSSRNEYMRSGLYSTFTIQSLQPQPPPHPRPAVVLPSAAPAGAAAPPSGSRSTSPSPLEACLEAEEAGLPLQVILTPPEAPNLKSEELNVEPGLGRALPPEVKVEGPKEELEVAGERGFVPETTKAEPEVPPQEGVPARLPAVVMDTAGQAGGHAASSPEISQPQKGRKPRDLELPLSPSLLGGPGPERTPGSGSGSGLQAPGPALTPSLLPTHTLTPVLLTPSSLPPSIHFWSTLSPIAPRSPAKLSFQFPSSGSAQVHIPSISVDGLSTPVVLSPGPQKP
The method, boiled down: as §1

A further test addresses T3, GABPA (Homo sapiens, UniProt Q06546 1-454).
T3 sequence: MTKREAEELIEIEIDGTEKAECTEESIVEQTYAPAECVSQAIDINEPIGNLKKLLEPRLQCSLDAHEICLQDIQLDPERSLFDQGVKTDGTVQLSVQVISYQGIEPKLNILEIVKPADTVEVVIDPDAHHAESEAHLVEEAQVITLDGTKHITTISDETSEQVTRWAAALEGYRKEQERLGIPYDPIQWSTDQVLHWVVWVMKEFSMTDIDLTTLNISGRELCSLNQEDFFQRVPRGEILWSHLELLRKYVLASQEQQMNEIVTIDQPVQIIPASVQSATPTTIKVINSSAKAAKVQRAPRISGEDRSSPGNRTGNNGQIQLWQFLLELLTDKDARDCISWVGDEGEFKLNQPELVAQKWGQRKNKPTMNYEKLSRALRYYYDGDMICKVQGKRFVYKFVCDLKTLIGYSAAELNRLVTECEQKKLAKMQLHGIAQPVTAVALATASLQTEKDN
The gist of the method: as §1

The target in another test is T4, ERG (Homo sapiens, UniProt P11308 1-479).
T4 sequence: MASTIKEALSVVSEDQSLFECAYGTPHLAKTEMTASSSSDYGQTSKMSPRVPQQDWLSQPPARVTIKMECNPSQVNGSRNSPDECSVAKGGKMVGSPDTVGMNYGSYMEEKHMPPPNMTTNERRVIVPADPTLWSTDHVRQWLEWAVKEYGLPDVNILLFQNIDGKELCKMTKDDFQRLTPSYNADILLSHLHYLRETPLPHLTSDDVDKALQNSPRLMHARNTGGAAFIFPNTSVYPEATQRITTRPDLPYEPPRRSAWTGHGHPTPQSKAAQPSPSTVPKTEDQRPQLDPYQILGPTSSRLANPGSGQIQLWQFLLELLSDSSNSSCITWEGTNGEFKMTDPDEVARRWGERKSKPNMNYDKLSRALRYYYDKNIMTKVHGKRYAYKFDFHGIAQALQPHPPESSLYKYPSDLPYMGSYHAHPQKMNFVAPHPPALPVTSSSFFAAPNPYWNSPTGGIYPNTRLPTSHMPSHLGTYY
The gist of the method:
as §1

In the next test the target is ELF1 (Homo sapiens, UniProt P32519 1-619). The gist of the method: as §1
ELF1, sequence (P32519 whole entry): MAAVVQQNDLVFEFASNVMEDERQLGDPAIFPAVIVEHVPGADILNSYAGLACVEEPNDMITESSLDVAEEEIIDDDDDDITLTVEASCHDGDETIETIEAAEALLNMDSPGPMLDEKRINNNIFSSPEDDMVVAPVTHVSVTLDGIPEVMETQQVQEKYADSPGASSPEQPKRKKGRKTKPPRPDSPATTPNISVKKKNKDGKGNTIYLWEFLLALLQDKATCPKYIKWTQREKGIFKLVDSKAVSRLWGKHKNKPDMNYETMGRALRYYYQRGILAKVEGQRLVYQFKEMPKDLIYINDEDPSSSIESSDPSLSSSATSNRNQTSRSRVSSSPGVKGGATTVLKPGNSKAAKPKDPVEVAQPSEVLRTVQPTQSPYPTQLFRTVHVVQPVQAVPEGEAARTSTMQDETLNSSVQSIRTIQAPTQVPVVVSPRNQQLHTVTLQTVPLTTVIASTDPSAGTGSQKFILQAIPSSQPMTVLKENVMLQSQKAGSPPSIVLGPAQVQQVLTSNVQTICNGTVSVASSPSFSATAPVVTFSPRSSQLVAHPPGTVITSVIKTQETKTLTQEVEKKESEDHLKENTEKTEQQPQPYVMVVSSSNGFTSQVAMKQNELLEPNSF
For another test, the target named is T5, EHF (Homo sapiens, UniProt Q9NZC4 1-300).
T5 sequence: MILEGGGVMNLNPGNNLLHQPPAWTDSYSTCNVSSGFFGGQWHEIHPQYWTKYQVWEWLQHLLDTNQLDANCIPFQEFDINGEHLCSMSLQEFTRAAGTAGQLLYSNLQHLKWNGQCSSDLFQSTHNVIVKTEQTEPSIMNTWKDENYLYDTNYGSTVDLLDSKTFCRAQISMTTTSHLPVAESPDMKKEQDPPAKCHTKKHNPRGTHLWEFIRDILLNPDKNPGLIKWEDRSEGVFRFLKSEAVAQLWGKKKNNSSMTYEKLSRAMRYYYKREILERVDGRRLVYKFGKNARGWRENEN
The method, boiled down:
as §1

Another test deals with SPI1 (Homo sapiens, UniProt P17947 1-270). The method, boiled down: as §1
The target of another test is SPIB (Homo sapiens, UniProt Q01892 1-262). The method, boiled down: as §1
SPIB, sequence (Q01892 whole entry): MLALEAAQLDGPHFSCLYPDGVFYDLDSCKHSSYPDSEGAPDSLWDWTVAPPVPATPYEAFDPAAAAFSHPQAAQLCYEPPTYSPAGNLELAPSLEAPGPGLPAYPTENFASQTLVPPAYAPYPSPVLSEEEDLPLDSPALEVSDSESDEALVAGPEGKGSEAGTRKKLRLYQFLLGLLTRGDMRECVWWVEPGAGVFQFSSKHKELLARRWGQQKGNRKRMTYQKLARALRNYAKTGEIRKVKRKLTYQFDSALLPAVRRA
A further test addresses T6, ELK3 (Homo sapiens, UniProt P41970 1-407).
T6 sequence: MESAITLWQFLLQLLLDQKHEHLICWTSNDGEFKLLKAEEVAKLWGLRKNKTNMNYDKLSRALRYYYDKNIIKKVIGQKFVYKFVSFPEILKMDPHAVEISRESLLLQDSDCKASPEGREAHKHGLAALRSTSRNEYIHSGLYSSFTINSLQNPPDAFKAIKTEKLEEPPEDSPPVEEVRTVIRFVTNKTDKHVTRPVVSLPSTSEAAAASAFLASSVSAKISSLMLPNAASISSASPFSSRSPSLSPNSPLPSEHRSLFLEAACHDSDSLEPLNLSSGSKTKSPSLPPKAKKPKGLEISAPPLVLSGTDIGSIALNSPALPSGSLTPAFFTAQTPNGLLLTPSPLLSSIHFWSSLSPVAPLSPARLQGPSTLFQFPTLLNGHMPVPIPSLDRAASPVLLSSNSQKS
The gist of the method:
as §1

In the case of CCTATC, the binding signal is 1.27 fold enrichment (6-mer frequency, TF over GST control) with FLI1; 1.27 fold enrichment (6-mer frequency, TF over GST control) with ELK1; 1.13 fold enrichment (6-mer frequency, TF over GST control) with GABPA; 1.15 fold enrichment (6-mer frequency, TF over GST control) with ERG; 1.15 fold enrichment (6-mer frequency, TF over GST control) in the test with ELF1; 1.18 fold enrichment (6-mer frequency, TF over GST control) with EHF. Besides, the binding signal in the test with SPI1 is 1.14 fold enrichment (6-mer frequency, TF over GST control); with SPIB, 1.31 fold enrichment (6-mer frequency, TF over GST control); with ELK3 it was 1.45 fold enrichment (6-mer frequency, TF over GST control).
On to TTGGTA, for which the binding signal with FLI1 is 1.23 fold enrichment (6-mer frequency, TF over GST control); in the test with ELK1, 1.3 fold enrichment (6-mer frequency, TF over GST control); with GABPA, 1.22 fold enrichment (6-mer frequency, TF over GST control); with ERG, 1.13 fold enrichment (6-mer frequency, TF over GST control); with ELF1, 1.19 fold enrichment (6-mer frequency, TF over GST control); with EHF, 1.21 fold enrichment (6-mer frequency, TF over GST control). The binding signal with SPI1 was 1.23 fold enrichment (6-mer frequency, TF over GST control); with SPIB it was 1.33 fold enrichment (6-mer frequency, TF over GST control); with ELK3 it was 1.2 fold enrichment (6-mer frequency, TF over GST control).
Take TCCCCC: the binding signal with FLI1 is 1.59 fold enrichment (6-mer frequency, TF over GST control); with ELK1 it was 1.54 fold enrichment (6-mer frequency, TF over GST control); in the test with GABPA, 1.44 fold enrichment (6-mer frequency, TF over GST control); with ERG, 1.48 fold enrichment (6-mer frequency, TF over GST control); with ELF1 it was 1.58 fold enrichment (6-mer frequency, TF over GST control); with EHF it was 1.52 fold enrichment (6-mer frequency, TF over GST control). Moreover, the binding signal in the test with SPI1 is 1.46 fold enrichment (6-mer frequency, TF over GST control); with SPIB, 1.53 fold enrichment (6-mer frequency, TF over GST control); in the test with ELK3 it was 1.27 fold enrichment (6-mer frequency, TF over GST control).
As for ATCCGG, the binding signal with FLI1 is 2.65 fold enrichment (6-mer frequency, TF over GST control); with ELK1, 2.59 fold enrichment (6-mer frequency, TF over GST control); with GABPA it was 2.37 fold enrichment (6-mer frequency, TF over GST control); with ERG, 3.22 fold enrichment (6-mer frequency, TF over GST control); with ELF1, 2.29 fold enrichment (6-mer frequency, TF over GST control); with EHF it was 2.65 fold enrichment (6-mer frequency, TF over GST control). Moreover, the binding signal with SPI1 is 2.37 fold enrichment (6-mer frequency, TF over GST control); with SPIB it was 2.77 fold enrichment (6-mer frequency, TF over GST control); with ELK3, 2.66 fold enrichment (6-mer frequency, TF over GST control).
Consider ATTGAC, for which the binding signal in the test with FLI1 was 1.18 fold enrichment (6-mer frequency, TF over GST control); with ELK1, 1.21 fold enrichment (6-mer frequency, TF over GST control); in the test with GABPA, 1.22 fold enrichment (6-mer frequency, TF over GST control); with ERG it was 1.19 fold enrichment (6-mer frequency, TF over GST control); with ELF1 it was 1.19 fold enrichment (6-mer frequency, TF over GST control); with EHF it was 1.22 fold enrichment (6-mer frequency, TF over GST control). The binding signal is 1.14 fold enrichment (6-mer frequency, TF over GST control) with SPI1; 1.2 fold enrichment (6-mer frequency, TF over GST control) with SPIB; 1.16 fold enrichment (6-mer frequency, TF over GST control) with ELK3.
In the case of TCTAGC, the binding signal with FLI1 is 1.31 fold enrichment (6-mer frequency, TF over GST control); in the test with ELK1, 1.34 fold enrichment (6-mer frequency, TF over GST control); with GABPA it was 1.24 fold enrichment (6-mer frequency, TF over GST control); with ERG, 1.32 fold enrichment (6-mer frequency, TF over GST control); with ELF1, 1.35 fold enrichment (6-mer frequency, TF over GST control); with EHF, 1.38 fold enrichment (6-mer frequency, TF over GST control). For the same sequence, the binding signal with SPI1 was 1.21 fold enrichment (6-mer frequency, TF over GST control); with SPIB, 1.19 fold enrichment (6-mer frequency, TF over GST control); in the test with ELK3 it was 1.44 fold enrichment (6-mer frequency, TF over GST control).
In the case of GTATTT, the binding signal in the test with FLI1 was 1.47 fold enrichment (6-mer frequency, TF over GST control); with ELK1, 1.61 fold enrichment (6-mer frequency, TF over GST control); in the test with GABPA it was 1.48 fold enrichment (6-mer frequency, TF over GST control); in the test with ERG it was 1.67 fold enrichment (6-mer frequency, TF over GST control); with ELF1, 1.53 fold enrichment (6-mer frequency, TF over GST control); with EHF, 1.6 fold enrichment (6-mer frequency, TF over GST control). Besides, the binding signal was 1.55 fold enrichment (6-mer frequency, TF over GST control) with SPI1; 1.61 fold enrichment (6-mer frequency, TF over GST control) with SPIB; 1.75 fold enrichment (6-mer frequency, TF over GST control) in the test with ELK3.
Regarding TCCTAT, the binding signal with FLI1 is 1.62 fold enrichment (6-mer frequency, TF over GST control); with ELK1 it was 1.56 fold enrichment (6-mer frequency, TF over GST control); with GABPA, 1.58 fold enrichment (6-mer frequency, TF over GST control); with ERG it was 1.45 fold enrichment (6-mer frequency, TF over GST control); with ELF1, 1.46 fold enrichment (6-mer frequency, TF over GST control); with EHF, 1.5 fold enrichment (6-mer frequency, TF over GST control). Further, the binding signal is 1.44 fold enrichment (6-mer frequency, TF over GST control) in the test with SPI1; 1.6 fold enrichment (6-mer frequency, TF over GST control) in the test with SPIB; 1.47 fold enrichment (6-mer frequency, TF over GST control) with ELK3.
